Results filed as inconclusive are left out. Calls of active or inactive are those of the source. Unless noted, calls follow the shape of the dose curve; as a rule, active = well fitted curve in the direction sought with a large enough effect in the repeat runs; inconclusive = weak or mixed curves; inactive = no such curve, though single readings can be large; an effect the other way counts as inactive or inconclusive.
What was measured:
[1] = Human pregnane X receptor (PXR) small molecule agonists, qHTS cell viability counter screen (AID 1346977); also: nearly all actives have a fitted effect of over 50% in size
Summary of the method: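 Fluorescence read-out (CellTiter-Fluor) of viability in PXR-Luc HepG2 cells, multiplexed with the luciferase agonist read. Compounds in DMSO added after 5hr plating; 24hr total exposure at 37C, 5% CO2.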

[2] = Caspase-3/7 induction in HepG2 cells by small molecules, qHTS assay (AID 1346978); also: nearly all actives have a fitted effect of over 15% in size
Summary of the method: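 Caspase-3/7 induction was measured by Caspase-Glo 3/7 luminescence (30 min, room temperature) after a 17 hr compound exposure of wild-type HepG2 cells seeded at 2,000 per well and pre-incubated 5 hr.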

[3] = Caspase-3/7 induction in CHO-K1 cells by small molecules, qHTS cell viability counter screen (AID 1346979); also: nearly all actives have a fitted effect of over 35% in size
Summary of the method: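 CHO-K1 wt, 1,500 cells/well; 5hr pre-incubation 37C/5% CO2; compound pin transfer (DMSO); 16hr exposure; CellTiter-Fluor added, 1hr, fluorescence read.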

[4] = Caspase-3/7 induction in CHO-K1 cells by small molecules, qHTS assay (AID 1346980); also: nearly all actives have a fitted effect of over 15% in size
Summary of the method: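 Luminescent Caspase-Glo 3/7 read (30min, room temperature) quantified apoptosis induction. Cells were wild-type CHO-K1, treated with compound for 17hr at 37 C and 5% CO2.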

[5] = Caspase-3/7 induction in HepG2 cells by small molecules, qHTS cell viability counter screen (AID 1346981); also: series mostly up to about 92 µM; nearly all actives have a fitted effect of over 30% in size
Summary of the method: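 Wild-type HepG2 cells, 2,000/well, settled 5 hr at 37 C, 5% CO2 before compound addition. Viability read by CellTiter-Fluor fluorescence, reagent added after 16 hr compound exposure, then 1 hr at 37C, in the same wells as the caspase read.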

[6] = molecular target: Nuclear receptor subfamily 1 group I member 2 (Homo sapiens) (UniProt O75469); test: Human pregnane X receptor (PXR) small molecule agonists, qHTS assay (AID 1346982); also: nearly all actives have a fitted effect of over 35% in size; also: potency is read from the fitted curve at half-maximal effect
Nuclear receptor subfamily 1 group I member 2 (Homo sapiens), sequence (O75469 whole entry, looked up): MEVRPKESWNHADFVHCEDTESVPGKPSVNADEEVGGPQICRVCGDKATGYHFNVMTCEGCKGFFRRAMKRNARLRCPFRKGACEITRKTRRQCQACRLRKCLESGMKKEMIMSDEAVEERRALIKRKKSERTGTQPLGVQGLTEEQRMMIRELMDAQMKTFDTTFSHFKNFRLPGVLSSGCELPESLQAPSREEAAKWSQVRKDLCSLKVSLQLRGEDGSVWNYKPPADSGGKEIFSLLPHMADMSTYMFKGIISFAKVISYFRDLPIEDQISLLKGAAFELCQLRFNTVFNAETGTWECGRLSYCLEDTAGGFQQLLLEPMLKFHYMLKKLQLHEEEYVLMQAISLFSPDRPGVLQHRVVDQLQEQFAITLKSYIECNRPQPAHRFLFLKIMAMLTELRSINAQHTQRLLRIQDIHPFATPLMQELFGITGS
Summary of the method: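 PXR-Luc HepG2 reporter cells (CYP3A4-driven luciferase) in 5% charcoal-stripped FBS medium, plated 5 h before compound addition, then treated 24 h at 37C. Luciferase read by ONE-Glo luminescence after 30 min at room temperature.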

[7] = molecular target: Nuclear receptor subfamily 1 group I member 2 (Rattus norvegicus) (UniProt Q9R1A7); test: Rat pregnane X receptor (rPXR) activation by small molecules, qHTS assay (AID 1346983); conditions: rPXR luciferase reporter cells, One-Glo luminescence, 24 h; stronger effect = higher value; also: nearly all actives have a fitted effect of over 20% in size
Nuclear receptor subfamily 1 group I member 2 (Rattus norvegicus), sequence (Q9R1A7 whole entry, looked up): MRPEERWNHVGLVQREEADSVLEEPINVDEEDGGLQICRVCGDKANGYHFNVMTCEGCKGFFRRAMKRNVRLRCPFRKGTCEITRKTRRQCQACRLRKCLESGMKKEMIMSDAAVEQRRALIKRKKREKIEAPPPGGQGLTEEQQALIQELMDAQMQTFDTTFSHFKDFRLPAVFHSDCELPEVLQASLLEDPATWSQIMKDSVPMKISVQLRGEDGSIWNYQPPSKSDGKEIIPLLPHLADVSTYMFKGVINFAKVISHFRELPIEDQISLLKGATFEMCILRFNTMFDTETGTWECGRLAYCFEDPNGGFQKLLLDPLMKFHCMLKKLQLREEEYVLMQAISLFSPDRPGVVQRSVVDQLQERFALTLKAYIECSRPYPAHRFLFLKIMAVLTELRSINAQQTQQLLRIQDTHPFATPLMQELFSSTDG
Summary of the method: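 Luminescent readout (One-Glo luciferase, 30 min room temperature) followed 24 hr compound treatment at 37 C of rPXR cells plated 2,000 per well and preincubated 5hr; qHTS format with compounds delivered in DMSO.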

[8] = molecular target: Nuclear receptor subfamily 1 group I member 2 (Homo sapiens) (UniProt O75469); test: CYP3A4 induction through human pregnane X receptor (PXR) by small molecules, qHTS assay (AID 1346984); also: nearly all actives have a fitted effect of over 40% in size
Summary of the method: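 DPX-2 HepG2 cells carrying a PXR response element and CYP3A4-promoter luciferase construct, treated with compounds 24 hr at 37C. Then P450-Glo CYP3A4 Luciferin-IPA substrate (3uM final) for 3 hr at 37C, One-Glo added, luminescence read.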

[9] = molecular target: Nuclear receptor subfamily 1 group I member 2 (Homo sapiens) (UniProt O75469); test: Human pregnane X receptor (PXR) activation by small molecules, qHTS assay (AID 1346985); also: nearly all actives have a fitted effect of over 40% in size
Summary of the method: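 DPX-2 cells (HepG2 co-transfected with a PXR response element and a CYP3A4-promoter luciferase construct) were seeded at 2,000 per well, rested 5 hr at 37C, then exposed to DMSO-dissolved compounds for 24 hr. Activation was read as luciferase luminescence.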

[10] = molecular target: Acetylcholinesterase (Homo sapiens) (UniProt P22303); test: Acetylcholinesterase (AChE) small molecule antagonists: colormetric cell-based qHTS assay (AID 1347395; calls by dose curve; also: nearly all actives have a fitted effect of over 30% in size; also: potency is read from the fitted curve at half-maximal effect)
Acetylcholinesterase (Homo sapiens), sequence (P22303 whole entry, looked up): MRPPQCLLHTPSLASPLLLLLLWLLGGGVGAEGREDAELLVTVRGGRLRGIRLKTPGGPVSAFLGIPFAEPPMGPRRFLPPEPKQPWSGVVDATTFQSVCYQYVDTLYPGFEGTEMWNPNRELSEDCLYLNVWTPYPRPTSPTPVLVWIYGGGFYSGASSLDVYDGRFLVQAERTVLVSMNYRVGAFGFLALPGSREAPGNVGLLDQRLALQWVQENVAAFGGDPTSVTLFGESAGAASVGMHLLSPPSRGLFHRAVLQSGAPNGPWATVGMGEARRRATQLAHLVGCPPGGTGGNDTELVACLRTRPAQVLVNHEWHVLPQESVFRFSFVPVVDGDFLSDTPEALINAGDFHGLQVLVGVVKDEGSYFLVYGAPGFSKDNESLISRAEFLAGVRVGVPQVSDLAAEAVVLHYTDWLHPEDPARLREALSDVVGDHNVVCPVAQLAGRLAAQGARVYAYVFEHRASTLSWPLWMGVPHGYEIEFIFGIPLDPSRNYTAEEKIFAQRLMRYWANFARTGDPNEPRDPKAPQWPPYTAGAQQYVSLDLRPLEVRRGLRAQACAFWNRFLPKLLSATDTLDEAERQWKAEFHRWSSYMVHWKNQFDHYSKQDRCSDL
Summary of the method: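 SH-SY5Y cells; cpd 30 min 37 C; + DTNB/acetylthiocholine, 90 min 37 C; colorimetric thiocholine read; qHTS.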

[11] = molecular target: Acetylcholinesterase (Homo sapiens) (UniProt P22303); test: Acetylcholinesterase (AChE) small molecule antagonists: enzyme-based qHTS assay (AID 1347397; calls by dose curve; also: nearly all actives have a fitted effect of over 55% in size; also: potency is read from the fitted curve at half-maximal effect); conditions: Potency: AChE enzyme activity inhibition; outcome: AChE enzyme activity inhibition
Summary of the method: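 Absorbance-based detection of thiocholine with DTNB served as the read-out. Recombinant human AChE was exposed to compound for 30 min at RT before a 10 min RT incubation with acetylthiocholine.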

[12] = molecular target: Acetylcholinesterase (Homo sapiens) (UniProt P22303); test: Acetylcholinesterase (AChE) small molecule antagonists: fluorescence cell-based qHTS assay (AID 1347398; calls by dose curve; also: nearly all actives have a fitted effect of over 50% in size; also: potency is read from the fitted curve at half-maximal effect); conditions: Potency: AChE activity; outcome: AChE activity
Summary of the method: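 Fluorimetric cell-based assay: intact SH-SY5Y cells, 30 min compound preincubation at 37 C, acetylthiocholine substrate with thiol probe Thiolite Green, 40 min RT development, fluorescence 490/520 nm.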

[13] = molecular target: Acetylcholinesterase (Homo sapiens) (UniProt P22303); test: Acetylcholinesterase (AChE) small molecule antagonists: enzyme-based qHTS assay with human liver microsomes (AID 1347399; calls by dose curve; also: nearly all actives have a fitted effect of over 60% in size; also: potency is read from the fitted curve at half-maximal effect); conditions: Potency: qHTS inhibition; outcome: qHTS inhibition
Summary of the method: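 Recombinant human AChE (50 mU/mL in the enzyme mix) and human liver microsomes (0.25 mg/mL final) were preincubated with compound and NADPH (0.25 mg/mL final) for 30 min at 37 C. Acetylthiocholine/DTNB was then added; thiocholine was read colorimetrically after 10 min at room temperature.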

[14] = molecular target: Cytochrome P450 2D6 (Homo sapiens) (UniProt P10635); test: Cytochrome P450 Family 2 Subfamily D Member 6 (CYP2D6) small molecule antagonists: luciferase reporter qHTS assay (AID 1671196); also: nearly all actives have a fitted effect of over 50% in size; also: potency is read from the fitted curve at half-maximal effect
Cytochrome P450 2D6 (Homo sapiens), sequence (P10635 whole entry, looked up): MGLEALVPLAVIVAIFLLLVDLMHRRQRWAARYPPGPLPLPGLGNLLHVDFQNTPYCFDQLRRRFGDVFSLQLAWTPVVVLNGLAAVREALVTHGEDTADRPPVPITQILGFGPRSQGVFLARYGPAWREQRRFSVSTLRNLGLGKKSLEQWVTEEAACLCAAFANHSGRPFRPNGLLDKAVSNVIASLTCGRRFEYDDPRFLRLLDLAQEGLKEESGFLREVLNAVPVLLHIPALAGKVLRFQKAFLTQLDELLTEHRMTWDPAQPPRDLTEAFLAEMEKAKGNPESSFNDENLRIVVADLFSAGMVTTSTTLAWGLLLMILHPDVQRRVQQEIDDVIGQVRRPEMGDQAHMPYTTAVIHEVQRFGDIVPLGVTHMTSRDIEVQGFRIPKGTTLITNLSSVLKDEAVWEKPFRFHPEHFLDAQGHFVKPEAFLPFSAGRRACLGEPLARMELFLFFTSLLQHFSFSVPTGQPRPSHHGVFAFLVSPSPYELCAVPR
Summary of the method: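 Cell-free P450-Glo system: CYP2D6 with proluciferin substrate was pre-incubated with compound for 10 min, then reacted with NADPH regeneration for 1 h at room temperature. Luciferin product was detected after 20 min, and data were reported as relative luminescence units.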

[15] = molecular target: Cytochrome P450 2C19 (Homo sapiens) (UniProt P33261); test: Cytochrome P450 Family 2 Subfamily C Member 19 (CYP2C19) small molecule antagonists: luciferase reporter qHTS assay (AID 1671197); also: nearly all actives have a fitted effect of over 65% in size; also: potency is read from the fitted curve at half-maximal effect
Cytochrome P450 2C19 (Homo sapiens), sequence (P33261 whole entry, looked up): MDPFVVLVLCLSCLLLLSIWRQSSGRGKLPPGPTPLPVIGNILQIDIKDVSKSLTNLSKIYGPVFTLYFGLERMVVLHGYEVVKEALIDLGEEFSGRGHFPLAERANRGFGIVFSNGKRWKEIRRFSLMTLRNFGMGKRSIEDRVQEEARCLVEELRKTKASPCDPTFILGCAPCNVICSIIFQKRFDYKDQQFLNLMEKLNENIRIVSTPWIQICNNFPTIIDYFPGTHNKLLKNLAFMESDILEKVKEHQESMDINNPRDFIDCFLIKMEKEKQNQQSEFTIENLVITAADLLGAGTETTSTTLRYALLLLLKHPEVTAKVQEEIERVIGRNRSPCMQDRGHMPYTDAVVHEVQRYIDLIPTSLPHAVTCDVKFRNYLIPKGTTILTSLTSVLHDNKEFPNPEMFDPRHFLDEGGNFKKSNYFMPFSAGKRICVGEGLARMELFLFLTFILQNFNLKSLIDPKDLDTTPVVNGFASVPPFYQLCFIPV
Summary of the method: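 P450-Glo CYP2C19 screening system; proluciferin substrate; DMSO compound stocks; 10 min RT preincubation; NADPH regeneration, 1 h at 37C; luciferin detection reagent, 20 min RT; luminescence as RLU.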

[16] = molecular target: Cytochrome P450 2C9 (Homo sapiens) (UniProt P11712); test: Cytochrome P450 Family 2 Subfamily C Member 9 (CYP2C9) small molecule antagonists: luciferase reporter qHTS assay (AID 1671198); also: nearly all actives have a fitted effect of over 50% in size; also: potency is read from the fitted curve at half-maximal effect
Cytochrome P450 2C9 (Homo sapiens), sequence (P11712 whole entry, looked up): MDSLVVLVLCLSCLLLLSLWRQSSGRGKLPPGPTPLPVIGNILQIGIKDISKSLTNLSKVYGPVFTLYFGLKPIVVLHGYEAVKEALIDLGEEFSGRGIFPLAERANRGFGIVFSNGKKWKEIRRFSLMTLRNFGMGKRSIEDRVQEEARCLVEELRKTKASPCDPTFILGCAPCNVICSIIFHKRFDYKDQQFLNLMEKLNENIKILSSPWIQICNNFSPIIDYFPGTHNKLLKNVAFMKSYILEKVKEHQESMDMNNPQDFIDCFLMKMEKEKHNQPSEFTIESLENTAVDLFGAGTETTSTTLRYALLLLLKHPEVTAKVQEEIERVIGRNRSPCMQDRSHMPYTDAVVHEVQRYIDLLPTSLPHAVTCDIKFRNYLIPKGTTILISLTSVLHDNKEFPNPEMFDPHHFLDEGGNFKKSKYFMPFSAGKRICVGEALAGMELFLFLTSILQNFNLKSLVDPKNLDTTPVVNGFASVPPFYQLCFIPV
Summary of the method: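 Enzyme-substrate mix preincubated with compound 10 min at room temperature; reaction started with NADPH regeneration solution, 1 h 37C. Luminescent luciferin product read after 20 min detection reagent.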

[17] = molecular target: Voltage-gated inwardly rectifying potassium channel KCNH2 (Homo sapiens) (UniProt Q12809); test: Human Ether-a-go-go-Related Gene (hERG) channel small molecule antagonists: fluorescence cell-based qHTS assay (AID 1671200)
Voltage-gated inwardly rectifying potassium channel KCNH2 (Homo sapiens), sequence (Q12809 whole entry, looked up): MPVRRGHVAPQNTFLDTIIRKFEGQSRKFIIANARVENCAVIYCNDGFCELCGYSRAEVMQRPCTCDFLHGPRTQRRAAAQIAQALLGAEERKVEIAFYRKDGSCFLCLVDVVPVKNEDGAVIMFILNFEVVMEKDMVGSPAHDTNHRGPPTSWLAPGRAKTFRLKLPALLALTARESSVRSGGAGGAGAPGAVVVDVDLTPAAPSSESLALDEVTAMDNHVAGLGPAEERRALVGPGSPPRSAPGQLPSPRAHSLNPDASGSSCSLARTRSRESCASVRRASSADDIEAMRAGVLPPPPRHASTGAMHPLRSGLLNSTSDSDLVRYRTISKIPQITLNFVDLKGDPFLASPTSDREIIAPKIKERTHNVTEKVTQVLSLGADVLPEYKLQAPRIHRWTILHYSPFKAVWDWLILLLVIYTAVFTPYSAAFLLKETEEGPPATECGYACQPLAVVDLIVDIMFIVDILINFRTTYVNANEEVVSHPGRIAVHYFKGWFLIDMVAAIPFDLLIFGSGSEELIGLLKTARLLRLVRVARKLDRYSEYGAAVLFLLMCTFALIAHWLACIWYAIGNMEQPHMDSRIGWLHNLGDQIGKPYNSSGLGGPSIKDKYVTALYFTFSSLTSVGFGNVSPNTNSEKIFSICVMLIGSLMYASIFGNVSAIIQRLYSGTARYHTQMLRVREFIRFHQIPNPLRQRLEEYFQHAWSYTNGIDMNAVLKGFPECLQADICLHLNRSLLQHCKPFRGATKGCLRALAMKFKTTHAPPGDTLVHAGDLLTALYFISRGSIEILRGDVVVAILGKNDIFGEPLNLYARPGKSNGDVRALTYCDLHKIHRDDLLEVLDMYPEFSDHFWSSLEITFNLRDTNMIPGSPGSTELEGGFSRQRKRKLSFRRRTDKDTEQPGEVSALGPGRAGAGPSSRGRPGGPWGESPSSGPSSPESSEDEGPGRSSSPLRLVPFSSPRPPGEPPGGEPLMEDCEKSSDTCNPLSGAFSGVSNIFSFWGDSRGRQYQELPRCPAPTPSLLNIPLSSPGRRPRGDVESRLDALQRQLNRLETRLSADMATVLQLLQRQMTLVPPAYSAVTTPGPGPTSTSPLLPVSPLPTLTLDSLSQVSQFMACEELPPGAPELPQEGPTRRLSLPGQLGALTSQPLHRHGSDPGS
Summary of the method: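 Read-out: thallium influx as a surrogate for potassium, tracked as fluorescence (480 nm ex/540 nm em) every second for 2 min after Stimulus Buffer addition in dye-loaded hERG-U2OS cells.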

[18] = molecular target: Cytochrome P450 1A2 (Homo sapiens) (UniProt P05177); test: Cytochrome P450 Family 1 Subfamily A Member 2 (CYP1A2) small molecule antagonists: luciferase reporter qHTS assay (AID 1671199); also: nearly all actives have a fitted effect of over 50% in size; also: potency is read from the fitted curve at half-maximal effect
Cytochrome P450 1A2 (Homo sapiens), sequence (P05177 whole entry, looked up): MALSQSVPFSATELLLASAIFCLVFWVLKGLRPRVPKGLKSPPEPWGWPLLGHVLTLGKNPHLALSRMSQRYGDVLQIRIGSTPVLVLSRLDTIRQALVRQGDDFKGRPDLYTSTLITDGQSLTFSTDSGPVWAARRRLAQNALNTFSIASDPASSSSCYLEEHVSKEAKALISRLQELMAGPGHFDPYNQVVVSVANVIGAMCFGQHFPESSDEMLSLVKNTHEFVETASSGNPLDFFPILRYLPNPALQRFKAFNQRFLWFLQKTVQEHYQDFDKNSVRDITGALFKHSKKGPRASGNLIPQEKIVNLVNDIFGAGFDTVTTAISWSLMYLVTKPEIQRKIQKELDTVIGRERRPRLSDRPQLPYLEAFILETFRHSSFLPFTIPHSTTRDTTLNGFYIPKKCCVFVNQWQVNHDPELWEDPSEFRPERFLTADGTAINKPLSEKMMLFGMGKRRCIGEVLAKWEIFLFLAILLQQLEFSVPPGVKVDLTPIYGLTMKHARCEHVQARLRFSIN
Summary of the method: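 P450-Glo CYP1A2 enzyme–proluciferin substrate mix with compound 10 min at room temperature, then NADPH regeneration 1 h at room temperature. Luciferin detection reagent added, luminescence read after 20 min; furafylline positive control.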

[19] = molecular target: Cytochrome P450 3A4 (Homo sapiens) (UniProt P08684); test: Cytochrome P450 Family 3 Subfamily A Member 4 (CYP3A4) small molecule antagonists: luciferase reporter qHTS assay (AID 1671201)
Summary of the method: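 Luminescent readout (RLU) proportional to CYP3A4 activity, from luciferin generated off a proluciferin substrate. Enzyme–substrate mix plus compound 10 min at room temp, NADPH regeneration 1 h, detection reagent 20 min.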
% is scaled to controls: 0 for no effect and ±100 for the full control effect.

CC(C)[N+](C)(CCC(C(N)=O)(c1ccccc1)c1ccccc1)C(C)C
inactive: Potency [1] | outcome [2] | Potency [3] | outcome [4] | Potency [5] | Potency [6] | max activation [7] 0.796% | Potency [8] | Potency [9] | Potency [10] | Potency [11] | Potency [12] | Potency [13] | Potency [15] | Potency [17]
active: Potency [14] 0.776 µM | Potency [16] 38.9 µM

CC1NCCOC1c1ccccc1 (stereo not given)
inactive: Potency [1] | outcome [2] | Potency [3] | outcome [4] | Potency [5] | Potency [6] | max activation [7] -1.57% | Potency [8] | Potency [9] | Potency [10] | Potency [11] | Potency [12] | Potency [13] | Potency [15] | Potency [16] | Potency [18] | Potency [17] | Potency [19]

ClC(Cl)(Cl)Cl
inactive: Potency [1] | outcome [2] | Potency [3] | outcome [4] | Potency [5] | Potency [6] | max activation [7] -2.8% | Potency [8] | Potency [9] | Potency [10] | Potency [11] | Potency [12] | Potency [13] | Potency [14] | Potency [15] | Potency [16] | Potency [17] | Potency [19]

C[C@]12C=CC(=O)C=C1CC[C@@H]1[C@@H]2CC[C@@]2(C)[C@H]1CC[C@]2(C)O
inactive: Potency [1] | outcome [2] | Potency [3] | outcome [4] | Potency [5] | Potency [6] | max activation [7] -4.23% | Potency [8] | Potency [10] | Potency [11] | Potency [12] | Potency [13] | Potency [14] | Potency [15] | Potency [18] | Potency [17] | Potency [19]

BrCC1CO1 (stereo not given)
inactive: Potency [1] | outcome [2] | Potency [3] | outcome [4] | Potency [5] | Potency [6] | Potency [10] | Potency [11] | Potency [12] | Potency [13] | Potency [14] | Potency [15] | Potency [16] | Potency [18] | Potency [17] | Potency [19]

ClCCCCCCCl
inactive: Potency [1] | outcome [2] | Potency [3] | outcome [4] | Potency [5] | Potency [6] | Potency [10] | Potency [11] | Potency [12] | Potency [13] | Potency [16] | Potency [17] | Potency [19]
active: Potency [15] 39.9 µM | Potency [18] 35.6 µM

COP(=O)(OC)O/C(C)=C/C(=O)N(C)C
inactive: Potency [1] | outcome [2] | Potency [3] | outcome [4] | Potency [5] | Potency [6] | Potency [13] | Potency [14] | Potency [15] | Potency [17] | Potency [19]
active: Potency [10] 40.2 µM | Potency [11] 63.7 µM | Potency [12] 14.3 µM

COc1cccc(C=O)c1
active: Potency [18] 39.9 µM
inactive: Potency [1] | outcome [2] | Potency [3] | outcome [4] | Potency [5] | Potency [6] | Potency [10] | Potency [11] | Potency [12] | Potency [13] | Potency [15] | Potency [16] | Potency [17] | Potency [19]

CN(C)CCN(C)C
inactive: Potency [1] | outcome [2] | Potency [3] | outcome [4] | Potency [5] | Potency [6] | Potency [10] | Potency [11] | Potency [12] | Potency [13] | Potency [14] | Potency [15] | Potency [16] | Potency [17] | Potency [19]

CCCCCCC1CCOC1=O (stereo not given)
inactive: Potency [1] | outcome [2] | Potency [3] | outcome [4] | Potency [5] | Potency [6] | Potency [10] | Potency [11] | Potency [13] | Potency [14] | Potency [16] | Potency [17]
active: Potency [15] 39.9 µM

O=CCCl
inactive: Potency [1] | outcome [2] | Potency [3] | outcome [4] | Potency [5] | Potency [6] | Potency [10] | Potency [11] | Potency [12] | Potency [13] | Potency [14] | Potency [15] | Potency [18] | Potency [17] | Potency [19]

[O-][Br+2]([O-])O
inactive: Potency [1] | outcome [2] | Potency [3] | outcome [4] | Potency [5] | Potency [6] | Potency [10] | Potency [11] | Potency [13] | Potency [14] | Potency [15] | Potency [16] | Potency [18] | Potency [17] | Potency [19]

Cc1cc(OC(=O)N(C)C)nn1C(=O)N(C)C
inactive: Potency [1] | outcome [2] | Potency [3] | outcome [4] | Potency [5] | Potency [6] | Potency [16] | Potency [17] | Potency [19]
active: Potency [10] 7.1 µM | Potency [11] 5.03 µM | Potency [12] 1.26 µM | Potency [13] 39.9 µM | Potency [15] 35.6 µM

CCN[C@@H](C)Cc1ccccc1
active: Potency [14] 6.28 µM
inactive: Potency [1] | outcome [2] | Potency [3] | outcome [4] | Potency [5] | Potency [6] | Potency [10] | Potency [11] | Potency [12] | Potency [13] | Potency [16] | Potency [18] | Potency [17] | Potency [19]

O=P(O)(O)CN(CP(=O)(O)O)CP(=O)(O)O
inactive: Potency [1] | outcome [2] | Potency [3] | outcome [4] | Potency [5] | Potency [6] | Potency [10] | Potency [11] | Potency [12] | Potency [13] | Potency [14] | Potency [15] | Potency [18] | Potency [17] | Potency [19]

CCOC(=O)Nc1cccc(OC(=O)Nc2ccccc2)c1
inactive: Potency [1] | outcome [2] | Potency [3] | outcome [4] | Potency [5] | Potency [10] | Potency [11] | Potency [12] | Potency [13] | Potency [17]
active: Potency [6] 30.6 µM | Potency [15] 20 µM | Potency [18] 12.6 µM

From PubChem BioAssay (Tox21)
